HCV inh = blocks hepatitis C virus. Potency, µM (highest dose often 41.8 µM), for the others: at the top dose activity change, negative = inhibition, hits mostly inhibitors. AID 651820. Huh7.5.1 HCVcc-Cre infection, luciferase reporter, 44 h. 340,000 tested, 3.4% active; active = well fitted inhibition curve with a large enough effect; inconclusive = small, poorly fitted or top-dose-only effect, or another doubt; inactive = no such curve, though single readings can be large or run the other way; note: potency is the fitted concentration of half-maximal effect; % is set by controls: 0 for no effect and ±100 for the full control effect
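Compounds are dispensed onto cells plated 4 h earlier at 1,000 per well, with HCVcc-Cre virus (about 0.5 moi) added next. Following 44 h of culture, luminescent signal is measured for 15 sec after 15 min with substrate at room temperature.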
FMDV inh = blocks foot and mouth disease virus. FMDV antiviral cell-based qHTS. 410,000 tested, 1.2% active. Potency, µM (highest dose often 57.9 µM), for inactives: top-dose activity change, negative = inhibition, usual class: inhibitors; calls by dose curve; tested in HEK293T cells; note: read-out not given here; potency is the fitted concentration of half-maximal effect; % is set by controls: 0 for no effect and ±100 for the full control effect; nearly all actives have a fitted effect of over 45% in size
CHX counter = affects cycloheximide protein synthesis inhibition readout, counter-screen | max response, % | cell reporter, cycloheximide protein synthesis inhibition counterscreen | 300,000 tested, 12% active; in the data active = max response mostly above about 13%, no sharp cut-off; inactive = mostly below about 14%; note: read at 38.3 µM for the half of the compounds with a filed dose; 0% is about no effect
MARV entry inh = blocks Marburg virus binding to or entry into cells; Marburg virus pseudotyped entry inhibition, cell reporter; Potency, µM (titrated, usually from 37.8 µM), without a hit: top-dose activity change, negative = inhibition, actives largely listed as inhibitors; 300,000 tested, 1.8% active; calls by dose curve; tested in HEK293 cells; note: potency is the fitted concentration of half-maximal effect; % is set by controls: 0 for no effect and ±100 for the full control effect
LASV entry inh = Lassa virus entry inhibition | 300,000 tested, 1.2% active | Potency, µM (titrated, usually from 37.9 µM), for the others: top-dose activity change, negative = inhibition, most hits filed as inhibitors | AID 540256 | Lassa virus pseudotype entry inhibition, cell reporter; calls by dose curve; tested in HEK293 cells; note: potency is the fitted concentration of half-maximal effect; % is set by controls: 0 for no effect and ±100 for the full control effect; nearly all actives have a fitted effect of over 50% in size
Shiga inhibitor = Shiga toxin inhibition. Vero cells, Shiga toxin protein synthesis inhibition reporter. inhibition, % at 38.7 µM. 290,000 tested, 9.2% active. AID 2315; in the data active = inhibition mostly above about 28%, no sharp cut-off; inactive = mostly below about 43%; note: 0% is about no effect
* marks the source's active call; other numbers are inactive results; ? = inconclusive; . = not tested or not shown; [ ] = another dose, or the depositor's remark. Only some compounds are listed: those with a hit (about 13% of all), similar ones and a draw of the others.

SMILES	HCV inh	FMDV inh	CHX counter	MARV entry inh	LASV entry inh	Shiga inhibitor
CCCCNc1c(-c2ccc(SC(C)CC)c(OC)c2)nc2ccc(C)cn12 (stereo unspecified)	10µM*	22.4µM*	.	.	.	.
CCOC(=O)CCc1nc2ccccc2[nH]c1=O	10.1%	-4.5%	-0.9	?	4.2%	-11.1
CC(C)(C)OC(=O)NCCCC[C@H](NC(=O)c1nc[nH]c1C(=O)NC1CCN(C(=O)OC(C)(C)C)CC1)C(=O)OC(C)(C)C	?	?	-4.8	.	.	-14.2
CN(C(=O)COC(=O)CNC(=O)c1ccccc1Cl)c1ccccc1	25.0%	6.9%	8.0	?	19.5%	13.9
O=C(CSc1nc2ccccc2n1S(=O)(=O)c1ccccc1)N1CCCC1	6.4%	-3.9%	12.7*	-2.1%	17.7%	47.9*
CC(C)CC(=O)NCc1ccc2[nH]c3c(c2c1)CCCC3	-24.1%	-2.2%	13.6	-7.6%	-20.3%	11.7
O=C(Nc1nc2ccccc2[nH]1)c1cccc(Br)c1	?	14.1%	20.0*	?	11.1%[46.1 µM]	82.3*
Cc1cc(C)cc(NC(=O)Nc2ccc(S(=O)(=O)Nc3cc(C)on3)cc2)c1	5.9%	-2.8%	-5.7	.	.	-6.2
N#Cc1nc(COc2ccccc2)oc1N1CCCCC1	-2.6%	26.0%	50.5*	.	.	83.1*
CCOC(=O)CNC(=O)Cc1ccc(OC)cc1	4.1%	-18.0%	13.0*	3.1%[14.2 µM]	-8.9%	20.5
C[C@@H]1CN([C@H](C)CO)C(=O)CCCn2nncc2CO[C@@H]1CN(C)C(=O)Cc1ccccc1	.	-22.8%	.	.	.	.
COc1ccccc1[N+](=O)[O-]	?	-14.8%	.	.	.	.
CCOC(=O)c1c(-c2ccccc2)csc1NC(=O)c1ccc(N2C(=O)CCC2=O)cc1	-13.4%	12.8%	-3.0	9.0%	1.5%	-11.0
O=C1N=C(N2CCCCC2)SC1=C1CCCCC1	-16.0%	42.8%	32.9*	21.4%	?	113.9*
CCN(CC)C(=O)[C@H]1C[C@H](CC(=O)NCc2ccc(OC)c(OC)c2)C(=O)N2CCc3c([nH]c4cc(-c5ccco5)ccc34)[C@]12C	?	0.0%	.	.	.	.
N#Cc1nc(-c2ccccc2Cl)oc1N1CCCCC1	?	10.2%	24.1*	18.2%	12.9%	128.7*
Cn1c(=O)c2c(nc(Br)n2CC(=O)C23CC4CC(CC(C4)C2)C3)n(C)c1=O	?	?	-1.3	18.3µM*	?	-2.5
COc1ccc(N/C=C/C(=O)c2ccc3c(c2)OCO3)cc1OC	15.2%	22.7%	67.1*	?	?	61.4*
OCc1ccccc1NC(=S)Nc1cccnc1	1.2%	-1.4%	-3.1	13.1%	-11.6%	1.9
Cc1cc(C(=O)N/N=C/c2ccc([N+](=O)[O-])s2)n[nH]1	10µM*	-12.0%	17.2*	?	?	28.4
O=C(Cc1ccc(Cl)cc1)Nc1ccccn1	-2.1%	0.0%	35.6*	.	.	24.3
COC(=O)c1ccc(COC(=O)c2ccccc2OC)cc1	7.8%	63.4%	67.3*	.	.	97.4*
COc1cc(NC2c3ccccc3C(=O)N2c2cc(C)ccn2)cc(OC)c1OC (stereo unspecified)	7.8%	-7.7%	22.8*	.	.	58.3*
N=c1oc2cc(O)ccc2cc1C(=O)Nc1ccc(F)cc1	1.4%	-17.5%	27.2*	7.9%[46.1 µM]	?	42.5*
CCCCCNC(=O)c1ccc2c(c1)ncn2-c1ccc(OC)cc1	?	15.7%	6.9	?	?	-7.5
SMILES	HCV inh	FMDV inh	CHX counter	MARV entry inh	LASV entry inh	Shiga inhibitor
Cc1cc(C)c2c(N)c(C(=O)Nc3cccc(C)c3C)sc2n1	-12.2%	8.2%	11.5*	?	-11.5%[46.1 µM]	7.8
COc1ccc(-c2[nH]ncc2-c2ccc3c(c2)OCCO3)c(O)c1	?	?	-1.8	-13.7%[46.1 µM]	?	-18.9
O=C(Nc1ccncc1)c1cccc(F)c1	-16.4%	4.3%	-1.3	-11.1%	9.1%	1.0
CCO[C@@H]1OC(C(=O)NC2CC2)=C[C@H](c2c[nH]c3ccccc23)[C@H]1CCCO	5.8%	-24.2%	10.9	.	.	52.1*
COc1ccc(OC)c(S(=O)(=O)N/N=C(/C)c2c[nH]c3ccccc23)c1	1.2%	31.8%	-2.5	17.0%[46.1 µM]	4.7%[46.1 µM]	27.9
CCN(CC)c1nc(NNC(=O)c2ccccc2)nc(N(CC)CC)n1	-20.4%	3.4%	.	3.7%	12.8%	.
CC1CCCCN1C(=O)c1ccc(OC2CCN(S(=O)(=O)N(C)C)CC2)cc1 (stereo unspecified)	?	8.0%	25.6*	?	-3.2%[46.1 µM]	25.7
CCOc1cccc(C2/C(=C(\O)c3ccc4c(c3)OCCO4)C(=O)C(=O)N2Cc2ccncc2)c1 (stereo unspecified)	8.0%	22.7%	-4.3	20.6%[46.1 µM]	5.7%[46.1 µM]	-2.9
O=C(CCS(=O)(=O)Cc1ccccc1)Nc1ncc([N+](=O)[O-])s1	?	42.2%	39.0*	?	8.1%[46.1 µM]	57.9*
Cc1ccccc1C1c2[nH]c3ccccc3c2C[C@H]2C(=O)N(c3ccccc3C(=O)NCCCN3CCOCC3)C(=O)N12 (stereo partly specified)	1.12µM*	-22.6%	-1.8	.	.	-1.3
O=C(CCl)c1cc2c3c(c1)CC(=O)N3CCC2	-13.5%	22.4µM*	-2.0	?	1.7%[46.1 µM]	-8.1
COc1ccc(CN2CCN(C3CCOCC3)CC2CCO)c(C)c1C (stereo unspecified)	4.3%	-23.1%	-1.8	14.6%[46.1 µM]	-0.9%[46.1 µM]	-22.5
COc1cc(OC)c2c(=O)c(-c3ccc4c(c3)OCO4)coc2c1	.	35.4%	.	.	.	.
O=C(COc1ccccc1Cl)N1CCc2ccccc2C1	31.2%	40.4%	4.1	14.9%	28.2%	.
Cc1ccc(S(=O)(=O)Nc2nc(-c3ccc(F)cc3)cs2)cc1	6.0%	10.4%	13.3*	3.9%[46.1 µM]	?	-0.5
CC1(C(=O)Nc2ccc3c(c2)OCCO3)CCC(=O)N1CCc1c[nH]c2ccccc12 (stereo unspecified)	.	-4.5%	.	.	.	.
Cc1cc(C)c2nc(NNC(=O)c3ccc(S(=O)(=O)N4CCCC(C)C4)cc3)sc2c1 (stereo unspecified)	7.94µM*	?	-3.7	?	?	-11.0
O=C(/C(C=Nc1cc2c(oc1=O)CCCC2=O)=C(\O)c1ccccc1)c1ccccc1	-11.3%	16.8%	39.8*	-4.2%	4.5%	125.2*
Cc1noc(C)c1CSCC(=O)Nc1nc(-c2ccc(F)c(F)c2)cs1	12.6µM*	17.8µM*	.	?	?	.
c1ccc(-c2ccccc2OCCCCN2CCCCC2)cc1	?	-24.3%	0.0	7.08µM*	?	-7.2
COc1ccc2c(c1)O[C@H](c1ccc3c(c1)OCO3)[C@@H](OC(=O)NCc1ccc3c(c1)OCO3)C2=O	.	.	.	0.4%[14.2 µM]	.	.
Cc1cc(F)ccc1S(=O)(=O)N1CCCOC1CNC(=O)C(=O)NCc1cccnc1 (stereo unspecified)	?	-11.8%	-0.7	0.8%	-1.4%	-6.1
O=C(CSc1ccccc1)NCCCc1ccccc1	-1.0%	11.4%	9.4	9.4%[46.1 µM]	2.8%[46.1 µM]	10.6
Cc1cnc(C(=O)Nc2ccc(N3CCCCC3)cc2)cn1	-11.1%	-19.0%	32.3*	?	?	83.6*
CC(=O)Nc1ccc(SCC(=O)NC(=O)c2ccc(S(=O)(=O)N(C)C)cc2)cc1	-4.3%	12.3%	.	-8.6%	28.0%	.

Screening results: PubChem BioAssay, National Center for Advancing Translational Sciences (NCATS)
